Source: PubChem
The sample as a whole holds a higher share of hits than the screen did.
Pf Dd2 inh = Plasmodium falciparum Dd2 growth inhibition | P. falciparum Dd2 growth, SYBR Green, 72 h | Potency, µM (top dose mostly 28.9 µM), inactives show at the top dose activity, negative = inhibition, hits mostly inhibitors | 4.3% of 120,000 active | AID 1347417; active = well fitted inhibition curve with a large enough effect;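 also: plate controls were DMSO vehicle for no effect and reference drug for full effect; nearly all actives have a fitted effect of over 65% in size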
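Infected erythrocytes (Dd2, 0.3% parasitemia, 2.5% hematocrit final) are added to compound in RPMI-1640/Albumax II medium, grown 72 h at 37C in low oxygen, then lysed with saponin/Triton-X containing SYBR Green and read by fluorescence.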
* marks the source's active call; other numbers are inactive results; [ ] = dose if it differs, or a comment. Potency is read from the fitted curve at half-maximal effect.

Screening COc1ccc(OC)c(NC(=O)CN2C(=O)NC(c3ccc(Cl)cc3)C3=C2COC3=O)c1 (stereo not drawn) returned Pf Dd2 inh -17%.
Screening CCN1CC(C(=O)N2CCCC(c3ccccc3)(c3ccccc3)C2)CC1=O (stereo not drawn) returned Pf Dd2 inh -8%.
`CCOC(=O)c1ccc(N2C(=O)c3n[nH]c(-c4cccs4)c3C2c2cccc(F)c2)cc1` (stereo not drawn) gave Pf Dd2 inh 7.9µM*.
For COc1ccccc1C(=O)N1CCCN(Cc2ccc3c(c2)OCO3)c2ccccc21 the results were Pf Dd2 inh inactive.
`O=C1NCCCCCCN(Cc2ccncc2)[C@@H]2CN(S(=O)(=O)c3cccnc3)CC[C@H]12` gave Pf Dd2 inh -15%.
`O=C(c1ccc2c(c1)N(Cc1ccc(F)cc1)C(=O)c1ccccc1S2(=O)=O)N1CCN(Cc2ccccc2)CC1` gave Pf Dd2 inh inactive.
CCOc1ccc(-c2nnc(SCC(=O)Nc3ccc(C)cc3C)o2)cc1 was read as Pf Dd2 inh 16%.
For N#Cc1cccc(-c2ccnc(N[C@H]3CO[C@H]4[C@@H]3OC[C@H]4OC(=O)Nc3cccc(C(F)(F)F)c3)n2)c1 the results were Pf Dd2 inh inactive.
Screening Cc1ccc(CNC(=O)N2CCC(Cc3nc(-c4ccncc4)n[nH]3)CC2)cc1 returned Pf Dd2 inh -10%.
C=Cc1ccc(CSc2nc(-c3ccccc3Cl)nc3c2Cc2c(CO)cnc(C)c2O3)cc1 was read as Pf Dd2 inh 6.3µM*.
Screening Cc1c(-c2ccccc2)[nH]c2c(CNC(=O)CN3C(=O)CNC3=O)cc(Cl)cc12 returned Pf Dd2 inh 4%.
`Cc1nc(SCC(=O)Nc2ccc(C)c(Cl)c2)cc(-c2ccccc2)n1` gave Pf Dd2 inh 2%.
`COCC(=O)NC[C@@H]1C=C(C)[C@H](Cc2nc3ccc(F)cc3[nH]2)C[C@H]1C(C)C` gave Pf Dd2 inh 13µM*.
c1cc(NCCN2CCCC2)ccn1 was read as Pf Dd2 inh 21%[44.1 µM].
Cn1cc(CNCC2(COc3ccc(C(F)(F)F)cn3)C[C@@H](O)[C@@H](O)C2)cn1 (stereo partly drawn) was read as Pf Dd2 inh inactive.
`CCNC(=O)Nc1ccc2c(c1)CN(Cc1ccccc1OC)C(=O)C(C)O2` (stereo not drawn) gave Pf Dd2 inh inactive.
Screening CC(=O)N1CCC(N[C@@H]2CO[C@H](CNS(C)(=O)=O)[C@H]2O)CC1 returned Pf Dd2 inh 18%[44.1 µM].
Screening COc1ccc(C2=NOC3(CCCN(C(=O)c4ccccn4)C3)C2)cc1 (stereo not drawn) returned Pf Dd2 inh 3%.
Screening COCc1cc(N2CCc3onc(-c4cccc5ccccc45)c3C2)ncn1 returned Pf Dd2 inh 14µM*.
Screening COC(=O)c1sccc1S(=O)(=O)N1CCN2C(=O)CN(C)C(=O)C2C1 (stereo not drawn) returned Pf Dd2 inh 24%.
O=C(NCc1ccccc1)[C@@H]1Cc2nc[nH]c2CN1Cc1cc2ccccc2o1 was read as Pf Dd2 inh -4%[44.1 µM].
O=C(O)c1ccc(NCc2nc3c(n2Cc2ccccc2)C(=O)N(Cc2cccc(Cl)c2)CCN3)cc1 was read as Pf Dd2 inh -1%.
Screening COc1ccc(Cl)cc1-c1ccc2c(c1)C(=O)N1CCN(C(=O)C3CC3)C[C@@H]1C(=O)N2 returned Pf Dd2 inh 13µM*.
`CC(=O)N[C@H]1CO[C@H]2[C@@H]1OC[C@H]2OCC(N)=O` gave Pf Dd2 inh 26%[44.1 µM].
`Cc1oc2c(cc(NS(=O)(=O)c3ccc(C(C)C)cc3)c3ccccc32)c1C(=O)OCc1ccccc1` gave Pf Dd2 inh -11%.
Screening Cc1ccc(OC2(C(=O)NCc3cccc(N(C)C)c3)CCNCC2)cc1 returned Pf Dd2 inh -27%.
CCOC(=O)N1CCC(NC(=O)c2cnn(-c3ccccc3)c2C2CCN(C(=O)OC(C)(C)C)CC2)CC1 was read as Pf Dd2 inh -20%.
`CC(=O)c1ccc(NC(=O)c2cnn(-c3cccc(F)c3)c2-n2cccc2)cc1` gave Pf Dd2 inh 4%.
`CC(C)(C)C(=O)N1CC[C@@H](CC(=O)O)[C@@H](CCN2C[C@@H]3C[C@H](C2)c2cccc(=O)n2C3)C1` gave Pf Dd2 inh 37%.
Screening Cc1cccc(-c2[nH]ncc2CN)c1 returned Pf Dd2 inh -12%.
COc1ccc(-c2cc(N3CCC(NC(=O)c4cc(OC)c(OC)c(OC)c4)C3)n[nH]2)cc1 (stereo not drawn) was read as Pf Dd2 inh -19%.
For Cc1ccc(-n2c(-c3ccco3)nc3c(cnn3-c3ccc(C)cc3)c2=O)cc1 the results were Pf Dd2 inh 11µM*.
Screening O=C(NCC1CCCO1)c1cc2n(n1)CC(c1ccc(Br)cc1)OC2 (stereo not drawn) returned Pf Dd2 inh inactive.
Screening COc1ccc(C(=O)N2CCCC3(C2)C(=NC2CCCCC2)NC(=O)N3c2cc(F)cc(F)c2)cc1 (stereo not drawn) returned Pf Dd2 inh -10%.
Screening O=C(C1CCN(c2nc(-c3ccccc3)nc3c2CCC3)CC1)N1CCNCC1 returned Pf Dd2 inh 13µM*.
Screening COc1ccc(Cn2cnc3cccnc32)cc1 returned Pf Dd2 inh -4%[44.1 µM].
CCc1nc2c(c(-c3ccc(Cl)cc3)n1)CCN([S+](=O)([O-])c1cccc(OC)c1)CC2 was read as Pf Dd2 inh 13µM*.
Cc1cccc(-n2ncc(C(=O)N3CCN(c4ccc(C)cc4C)CC3)c2C2CCN(C(=O)OC(C)(C)C)CC2)c1 was read as Pf Dd2 inh -25%.
For COc1ccc(Nc2ncc(C(=O)Nc3cccc(Cl)c3)c3ccccc23)cc1 the results were Pf Dd2 inh inactive.
CC1CCN(C(=O)CSc2c3c(nc4cc(Cl)ccc24)CCCC3)CC1 was read as Pf Dd2 inh -24%.
CCOC(=O)C1(Cc2ccccc2F)CCCN(C(=O)C2=C(C)OCCO2)C1 (stereo not drawn) was read as Pf Dd2 inh -10%.
For COc1cccc(CC(=O)N2CCC3(CC2)CC(N(Cc2ccccc2)C2CC2)CCO3)c1 (stereo not drawn) the results were Pf Dd2 inh -17%.
For CC(C)(C)CC(=O)N1CCN2C(=O)N(CC(N)=O)C(=O)[C@@H]2C1 the results were Pf Dd2 inh -1%[44.1 µM].
`Cn1ccnc1CN1CCOC[C@H](Oc2ccccc2)C1` gave Pf Dd2 inh -26%[44.1 µM].
CC(C)C[C@@H]1N[C@H](C(=O)N2CCN(C)CC2)Cc2cn(Cc3cccnc3)c3cccc1c23 was read as Pf Dd2 inh -8%.
Screening Cc1nn2c(c1-c1ccccc1Oc1ccccc1)N(C(=O)C1CCC1)CCC2 returned Pf Dd2 inh -2%[44.1 µM].
CCCCOCc1cc(CN2CCN(c3cccc(Cl)c3)CC2)c(O)c2ncccc12 was read as Pf Dd2 inh 1µM*.
COc1ccc(-c2cnc([C@@H]3COCCN3Cc3ccccc3)[nH]2)cc1 was read as Pf Dd2 inh 10µM*.
Screening COc1ccc(C2CC(=O)c3c([nH]c(C(=O)OCc4ccccc4)c3C)C2)cc1 (stereo not drawn) returned Pf Dd2 inh -12%.
For Cc1noc(C)c1-c1cc2cc(CO)oc2c(-c2ccccc2)n1 the results were Pf Dd2 inh -10%[44.1 µM].
For Cc1ccc(S(=O)(=O)C2(C(=O)Nc3ccc(C)c(Cl)c3)CC2)cc1 the results were Pf Dd2 inh 17%.
COc1ccc(S(=O)(=O)Nc2ccc3c(c2)CCCN3S(=O)(=O)c2ccc(C)cc2)cc1F was read as Pf Dd2 inh inactive.
`CSc1ccc(CCNS(=O)(=O)c2ccc3c(c2)C(C)(C)C(=O)N3C)cc1` gave Pf Dd2 inh 5%.
CC1CCN(C(=O)Cn2cc(SCC(=O)Nc3ccccc3)c3ccccc32)CC1 was read as Pf Dd2 inh -21%.
Screening CCN(CC)C(=O)[C@@H]1C[C@@H](N)CN1C(=O)CC1CCCC1 returned Pf Dd2 inh -3%.
O=C(NC1CCCCCC1)c1cc2c(Cl)nc3ccccc3c2s1 was read as Pf Dd2 inh 33%.
